Compound activity (PubChem BioAssay)
HPGD block: qHTS Assay for Inhibitors of HPGD (15-Hydroxyprostaglandin Dehydrogenase); 15-hydroxyprostaglandin dehydrogenase [NAD(+)] (Homo sapiens), P15428; Potency, µM, for the others: at the top dose activity change, negative = inhibition, hits mostly inhibitors; purified HPGD, NADH fluorescence kinetic, PGE2 substrate; actives 4.3% (n = 150,000); further: potency means the concentration at half of the fitted maximal effect
Target sequence (P15428 whole entry, looked up): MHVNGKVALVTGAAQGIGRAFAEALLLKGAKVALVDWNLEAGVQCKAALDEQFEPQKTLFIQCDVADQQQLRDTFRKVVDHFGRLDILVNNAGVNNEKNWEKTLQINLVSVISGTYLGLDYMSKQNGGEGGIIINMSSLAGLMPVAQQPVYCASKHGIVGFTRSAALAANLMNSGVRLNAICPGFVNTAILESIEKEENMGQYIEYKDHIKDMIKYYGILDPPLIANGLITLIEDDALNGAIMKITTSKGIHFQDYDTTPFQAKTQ
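20 nM HPGD preincubated 15 min at room temperature with compound in 50 mM Tris-HCl pH 8, 0.01% Tween 20. Started with 1 mM NAD+ and 30 uM prostaglandin E2; NADH fluorescence (360/450 nm) read 5 times over 30-s intervals, last minus first.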
ALDH1A1 inh: qHTS Assay for Inhibitors of Aldehyde Dehydrogenase 1 (ALDH1A1); actives 7.3% (n = 220,000); Potency, µM (series often up to 75.3 µM), for inactives: at the top dose activity, negative = inhibition, actives largely listed as inhibitors; Purified ALDH1A1, NADH fluorescence, propionaldehyde substrate; Aldehyde dehydrogenase 1A1 (Homo sapiens), P00352;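 further: potency means the concentration at half of the fitted maximal effect; plate controls were no enzyme wells and a reference inhibitor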
PNC inhibitor: High Content Assay for Compounds that inhibit the Assembly of the Perinucleolar Compartment. PC3M PTB-GFP, PNC prevalence imaging, 16 h; stronger effect = lower value. activity change (PNC), negative = inhibition, % at 10 µM. AID 2417, 2010. actives 3.1% (n = 140,000);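 active means readout at or below -70, meaning at least 70% loss of cells showing the perinucleolar compartment, a nuclear body marking cancer cells; inconclusive means readout between -30 and a set limit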;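 further: plate controls were DMSO wells for no effect and camptothecin positive control wells for full effect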
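PC3M cells stably expressing PTB-GFP, 750–1000 cells/well, treated 16 h at 37 °C with compound (23 nl of library stock), in duplicate. After paraformaldehyde fixation and Hoechst stain, imaged at 20x; PNC prevalence scored by image analysis.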
* hit, by the source's call; ? = inconclusive; . = no result given; [ ] = remark or other dose. Hits are enriched below; roughly 11% of the tested compounds scored in any of these assays. Unless noted, the call rests on the fitted dose curve; in most records, active means well fitted inhibition curve with a large enough effect (not every such curve was filed as active); inconclusive means small, poorly fitted or top-dose-only effect, or another doubt; inactive means no such curve, though single readings can be large or run the other way. Unless noted, on the % scale 0 is the no-effect control and ±100 the full control effect.

SMILES	HPGD block	ALDH1A1 inh	PNC inhibitor
Cc1nc2ccccc2n1CC(O)COc1ccc(Br)cc1 (stereo unspecified)	.	6%	.
CC(c1ccccc1F)n1cc(C(=O)NCCc2ccco2)nn1 (stereo unspecified)	-10%	?	14
COc1ccc(N2CCN(CC(O)COc3ccccc3[N+](=O)[O-])CC2)cc1 (stereo unspecified)	1%	-6%	-23
CCn1cnc2c(oc3ccccc32)c1=O	.	-1%	.
COc1ccc(NC(=O)C(Sc2ccccc2)c2ccccc2)c(OC)c1 (stereo unspecified)	.	-7%	-1
COC(=O)c1cnc(N2CCCN(S(=O)(=O)c3ccc(C(F)(F)F)cc3)CC2)nc1C(F)(F)F	.	-6%	.
Cc1ccc(S(=O)(=O)N(CC(=O)Nc2ccccc2C(=O)O)c2ccc(Cl)cc2)cc1	.	0%	.
CC(=O)N1CCC2(CCN(Cc3ccc(C#N)cc3)CC2)CC1	-5%	7%	.
CN(C)C(CNC(=O)c1ccc(NC(=O)CC#N)cc1)c1ccccc1 (stereo unspecified)	.	-9%	.
CCOC(=O)c1ccc(NC(=S)N2CCSC2c2c(F)cc(F)cc2F)cc1 (stereo unspecified)	-5%	-3%	?
O=S(=O)(Nc1cccnc1)c1cccs1	-16%	-12%	-26
Cc1cccc(-c2ccc(-c3cc(=O)oc4cc(C)cc(C)c34)cc2)c1	-4%	8%	.
O=C(c1cccc2ccccc12)N1CCC(N2CCN(c3ccccc3)CC2)CC1	-4%	?	28
O=C(CCC1CCCCC1)N1CCN(Cc2ccc3c(c2)OCO3)CC1	-6%	?	?
CS(=O)(=O)Nc1cccc(-c2nc(-n3ccnc3)c3ccccc3n2)c1	.	4%	.
CCOC(=O)c1cnc(-n2nc(C)cc2C)nc1NC1CCCCC1	.	25µM*	?
CC(=O)NCC1=C(NC(C)=O)C2CC1C(C)(C)C2C (stereo unspecified)	-11%	-47%	?
CC1CCN(c2ccc(NC(=O)Cc3ccccc3)cc2)CC1	.	6%	.
COC(=O)CC1C(C)(C)C(=O)C2CC3=C4CC(=O)OC(c5ccoc5)[C@]4(C)CCC3[C@@]1(C)C2=O (stereo partly specified)	0%	-6%	.
Cc1cc(C(=O)Nc2ccc(N3CCOCC3)c(Cl)c2)c(C)o1	.	-2%	.
CCN(CC)c1ccc(C=Nc2ccc(C)cc2)c(O)c1	-25%	?	82
Fc1ccc(NC(=S)NCc2ccccc2Cl)cc1	-11%	-5%	29
CN=C1S/C(=C\c2cc(C)n(-c3ccccc3F)c2C)C(=O)N1C	22µM*	18µM*	22
O=C(NC1CSC/C1=N\O)c1ccccc1 (stereo unspecified)	-11%	22µM*	10
Cc1ccccc1-c1ccc(Nc2ccc(N3CCOCC3)cc2)nn1	-22%	8.9µM*	43
SMILES	HPGD block	ALDH1A1 inh	PNC inhibitor
COc1ccc(Cl)cc1NC(=S)Nc1ccccc1C	.	-13%	.
CC(=O)N/C(=C\c1ccccc1)C(=O)NCC(=O)O	6%	7%	-21
COc1ccc(N(CC(=O)Nc2ccc3c(c2)OCO3)S(=O)(=O)c2ccccc2)cc1	.	-3%	.
CCOc1cc(/C=C(\C#N)C(N)=O)ccc1OCc1c(C)no[n+]1[O-]	.	4%	.
O=c1cc(CSc2nnc(-c3ccccc3)o2)c2ccccc2[nH]1	7.9µM*	3%	12
CCOC(=O)c1c(C)n(C)c2ccc(O)c(CN3CCN(C)CC3)c12	-8%	18µM*	-16
CCC(=O)Nc1sc2c(c1C#N)CCCCC2	-16%	?	?
Cc1ccc(C(c2nnnn2Cc2cccs2)N2CCN(C(=O)c3ccco3)CC2)cc1 (stereo unspecified)	10%	4.5µM*	?
COc1ccc(C2(CNC(=O)c3ccc(OCC(C)C)cc3)CCOCC2)cc1	.	-3%	34
O=C1CNC(=O)/C1=C/c1ccc(O)cc1	?	32µM*	121
CCOC(=O)C1CCCc2c1[nH]c1c(C(=O)O)cccc21 (stereo unspecified)	-10%	1%	-29
Cc1ccc(C(=O)CN(C(=O)c2ccc(Cl)c(Cl)c2)N2C(=O)C3C4C=CC(C4)C3C2=O)cc1 (stereo unspecified)	-15%	-5%	?
O=C(CSc1nnc(SCc2ccccc2)s1)N/N=C/C=C/c1ccco1	28µM*	14µM*	11
Cc1nc(NC(=O)c2ccccc2)sc1-c1csc(N)n1	-14%	?	-3
CCOC(=O)CSC1=C(C#N)C(c2ccccc2OCC)C(C#N)C(=O)N1 (stereo unspecified)	-9%	?	1
CCCn1c(-c2ccc(F)cc2)nc2c(N3CCN(C)CC3)nc(C)nc21	-25%	?	.
CCCN1CCN(S(=O)(=O)c2ccc(OC)c(Br)c2)CC1	-2%	-12%	16
COc1ccc(-n2nc(C(=O)NCC(=O)NCC3CCCO3)c3ccccc3c2=O)c(OC)c1 (stereo unspecified)	.	13µM*	?
Cc1cc(C)n2c(SC/C(O)=C(\C#N)c3nc4ccccc4[nH]3)nnc2n1	?	18µM*	25
COc1cc(/C=C2\SC(N)=NC2=O)ccc1OCC(=O)Nc1ccc(C)cc1	4.5µM*	7%	-19
Cc1c(NC(=O)CSc2n[nH]c(-c3ccccc3)n2)c(=O)n(-c2ccccc2)n1C	-10%	2%	-8
COC(=O)C1=C(C)N=C2SCCC(=O)N2C1c1cc(Br)ccc1OC (stereo unspecified)	.	?	-5
Cc1cccc(CN2C(=O)CCSc3ccc(Cl)cc32)c1	-10%	14µM*	31
CC1(C)Oc2nc3ccccc3n2/C1=C\C#N	-11%	0%	?
CCCOC(=O)c1ccc(NS(=O)(=O)c2cccs2)cc1	18µM*	?	?
SMILES	HPGD block	ALDH1A1 inh	PNC inhibitor
Nn1cc(-c2ccccc2)nc1SCC(=O)NCCN1C(=O)CSC1=O	-11%	?	-16
COCCCNC(=O)/C=C/c1ccc(Cl)cc1Cl	-26%	2%	-4
CCCCOc1ccc(C(=O)N2CCCC2C(=O)O)cc1 (stereo unspecified)	-18%	-1%	-100*
Cc1cc(NC(=O)c2ccccc2[N+](=O)[O-])ccc1Br	.	-8%	.
CCOC(=O)c1c(NC(=O)C(C)Sc2cn(C)c3ccccc23)sc2c1CCC2 (stereo unspecified)	-12%	25µM*	6
CCOCCn1c(CN2CCc3ccccc3C2)nc2c1c(=O)n(C)c(=O)n2C	.	2%	.
Cc1ccc(C(=O)CC(=O)c2cccc(F)c2)c(O)c1	14µM*	-4%	7
CCOC(=O)c1c(-c2ccccc2)oc2ccc(O)c(CN3CCN(C)CC3)c12	2%	?	-114*
COc1ccccc1OCCn1cc(C#N)c2ccccc21	-8%	-3%	-119*
CC(C)(C)CC(=O)N1CCC(c2nc3c(nnn3Cc3c(F)cccc3Cl)c(=O)[nH]2)CC1	.	3%	29
O=C(c1ccco1)N1CCN(c2nc3ccsc3c(=O)s2)CC1	?	13µM*	-10
CN1CC[C@@]2(CCCN(C(=O)c3cccc(F)c3)C2)C1	-1%	3%	.
O=C(Oc1ccc2ccccc2c1Br)N1CCCCCC1	32µM*	-3%	?
CN(C)S(=O)(=O)c1ccc2[nH]cc(/C=C/c3nc4ccccc4c(=O)n3-c3ccccc3)c2c1	256%	?	-80*
